We go through 7 compounds from PubChem BioAssay.

Experiment [1] in a line: liver-stage malaria parasite growth inhibition, primary screen, cell-based, HepG2, luciferase luminescence, HepG2 viability (AID 624349; in the data active = parasite load remaining mostly below about 12%, no sharp cut-off; inactive = mostly above about 10%;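 also: 100% = mean of DMSO negative control wells on the same plate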). The note with it: P. berghei liver stage in HepG2, luciferase luminescence, concentration not given here; parasite load remaining: stronger effect = lower value; viability: measured here: HepG2 viability without parasites.
A short description of experiment [2]: Cy5 fluorescence interference with SSB-bound oligo, artefact control for HCV NS3 helicase inhibitor project, biochemical, NIH Clinical Collection, E. coli SSB (AID 743268; call rule not given here).
In experiment [3] the test system is Hepatitis C virus NS3 helicase. Kind of experiment: HCV NS3 helicase inhibitors, primary screen, biochemical, fluorescence polarization, NIH Clinical Collection (AID 743270; call rule not given here). To be noted: NS3 helicase binding to Cy5-dT15 DNA, stronger effect = higher value, concentration not given here. Background: Polarisation of emitted light reports the rotation of a fluorescent probe.

The target in experiment [4] is Single-stranded DNA-binding protein (Escherichia coli (strain K12)) (UniProt P0AGE0). Kind of experiment: E. coli SSB displacement from DNA, counter-screen for HCV NS3 helicase inhibitor project, biochemical, fluorescence polarization, NIH Clinical Collection (AID 743271; in the data active = inhibition above about 28%). The note with it: stronger effect = higher value, concentration not given here.
Experiment [5] in a line: fluorescence interference in NS3h assay format, artefact control for HCV NS3 helicase inhibitor project, biochemical, NIH Clinical Collection (AID 743272; call rule not given here;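 also: HCV NS3 helicase with a Cy5 labelled single stranded DNA probe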). To be noted: fluorescence interference counterscreen, stronger effect = lower value. (The purpose of a counterscreen is to sort out artefacts and off-target activity.)
For experiment [6], the system named is Neuropilin-2 / VEGF-C interaction (human). Kind of experiment: inhibitors of NRP2–VEGF-C binding, biochemical, microplate binding format, z-score (AID 743281; call rule not given here). To be noted: microplate NRP2/VEGF-C binding assay; stronger effect = lower value.
A short description of experiment [7]: modulation of C. elegans fzo-1 (AID 1259413; call rule not given here;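 also: fzo-1 mutant C. elegans worms in liquid wells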). The note with it: C. elegans fzo-1 modulator screen, mean read-out; stronger effect = higher value.
The test system of experiment [8] is F380Y. Kind of experiment: modulators of BK channel variants, profiling panel, selectivity assay, cell-based, U2OS BacMam, thallium flux, beta subunits (AID 1259406).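 Also: initial slope of Thallos dye fluorescence rise after thallium is added; log ratio against the mean of 0.3% DMSO vehicle wells on the same plate.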 The note with it: at 30 µM.
In experiment [9] the test system is F380Y/beta1. Described as above. The note with it: at 30 µM.
The subject of experiment [10] is F380Y/beta2Delta. The description is as above. To be noted: at 30 µM.
The subject of experiment [11] is F380Y/beta4. The description is as above. To be noted: at 30 µM.
Experiment [12] concerns the target Calcium-activated potassium channel subunit alpha-1 (Homo sapiens) + Leucine-rich repeat-containing protein 26 (Homo sapiens) (UniProt Q12791+Q2I0M4). Described as above. The note with it: F380Y/Slo1WT/gamma1, at 30 µM.
Experiment [13] has as its system R275C. Described as above. The note with it: at 30 µM.
Experiment [14] relates to R275C/beta1. The description is as above. To be noted: at 30 µM.
The test system of experiment [15] is R275C/beta2Delta. The experiment is described as above. To be noted: at 30 µM.
In experiment [16] the test system is R275C/beta4. The experiment is described as above. The note with it: at 30 µM.
The test system of experiment [17] is R275C/Slo1WT/beta2. The description is as above. To be noted: at 30 µM.
The nature of experiment [18]: sensitizers of A549 cells to miR-34 induction, primary screen, imaging, A549 dox-inducible miR-34, nuclei and caspase counts (AID 1347080;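 active = compounds whose cell count with miR-34 switched on is under 0.7 times the count with it off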). The note with it: A549 miR-34 inducible, Hoechst nuclei count, 48 h.
Experiment [19] can be described thus: viability rescue of complex I mutant cybrids, primary screen, cell-based, galactose medium, ATP luminescence (AID 1645843;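 active = z-score of at least 1.8 in each of two replicates, scored against plate mean and spread of sample wells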;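 also: positive z means more ATP and so rescue of galactose-driven cybrid death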). To be noted: complex I mutant cybrid cells, 72 h, stronger effect = higher value.
Setting [20] is: stronger effect = lower value, cell number ratio, induced over uninduced.
[21] abbreviates: measured here: relative caspase fold change +Dox/-Dox.
Where [22] appears, read: measured here: total cells with miR-34 induction, stronger effect = lower value.
Where [23] appears, read: measured here: total cells without miR-34 induction.

Structures are written as SMILES. Where “and” joins values, the source holds several entries; their conditions need not be identical. Identical values can stand only once. Calls of active or inactive are those of the source.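 The calls were made as follows, unless noted: active = thallium flux through the channel raised or lowered by more than 3 SD from vehicle-only wells, actives on both sides; inactive = the rest.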

A word on the viability: it is a read-out of living cells in per cent, often relative to untreated cells. What is called inhibition is the drop in the measured response relative to a control, in per cent.

Chain of Calcium-activated potassium channel subunit alpha-1 (Homo sapiens) + Leucine-rich repeat-containing protein 26 (Homo sapiens) (Q2I0M4 whole entry, looked up, one chain of several): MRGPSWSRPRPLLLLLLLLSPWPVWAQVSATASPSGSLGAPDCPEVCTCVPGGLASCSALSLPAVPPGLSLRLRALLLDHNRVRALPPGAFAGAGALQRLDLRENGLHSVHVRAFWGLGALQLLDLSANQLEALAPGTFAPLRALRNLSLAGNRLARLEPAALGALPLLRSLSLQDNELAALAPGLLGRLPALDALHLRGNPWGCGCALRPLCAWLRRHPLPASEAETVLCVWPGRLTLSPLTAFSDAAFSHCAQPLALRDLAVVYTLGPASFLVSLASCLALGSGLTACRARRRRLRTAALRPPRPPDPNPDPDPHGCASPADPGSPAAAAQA

Regarding `CCN(CC)C(=O)[C@]1(c2ccccc2)C[C@@H]1CN`, the parasite load remaining in [1] is 94.6% (inactive). In experiment [1], the viability is 71.3%. The values for the fluorescence ratio in experiment [2] and in experiment [5] were 1.07 (inactive) and 1.06 (inactive), respectively. The inhibition in experiment [3] was 1.98% (inactive); in [4], -3.18% (inactive). Besides, the z-score in experiment [6] was -0.224 (inactive). In experiment [7], the mean signal is 248 (inactive). In addition, the log fold change Tl+ flux in [8] is 0.0604 (inactive); in [9] it was 0.0284 (inactive); in [10], -0.038 (inactive); in [11] it was 0.00308 (inactive); in [12], 0.0521 (inactive); in experiment [13], -0.00612 (inactive). The log fold change Tl+ flux was -0.0552 (inactive) in experiment [14], -0.0341 (inactive) in [15], 0.0155 (inactive) in experiment [16] and 0.0022 (inactive) in experiment [17].
Take `O=c1cnn([C@@H]2O[C@H](CO)[C@@H](O)[C@H]2O)c(=O)[nH]1`: the parasite load remaining in experiment [1] is 51.8% (inactive). Also, the viability in [1] worked out at 79.3%. The fluorescence ratio in [2] is 0.94 (inactive); in experiment [5], 0.89 (inactive). In addition, the inhibition in [3] is -2.84% (inactive); in experiment [4] it was -1.97% (inactive). Moreover, the z-score in experiment [6] is -0.659 (inactive). Further, the mean signal in experiment [7] was 301 (inactive). Also, the log fold change Tl+ flux is -0.0103 (inactive) in experiment [8]; 0.0132 (inactive) in [9]; -0.027 (inactive) in experiment [10]; 0.00308 (inactive) in [11]; -0.026 (inactive) in experiment [12]; 0.00432 (inactive) in experiment [13]. The log fold change Tl+ flux was -0.00973 (inactive) in experiment [14], -0.0295 (inactive) in experiment [15], -0.0439 (inactive) in experiment [16] and -0.0257 (inactive) in experiment [17].
For `C[C@H]1O[C@@H](O[C@H]2[C@@H](O)C[C@H](O[C@H]3[C@@H](O)C[C@H](O[C@H]4CC[C@@]5(C)[C@H](CC[C@@H]6[C@@H]5C[C@@H](O)[C@]5(C)C(C7=CC(=O)OC7)CC[C@]65O)C4)O[C@@H]3C)O[C@@H]2C)C[C@H](O)[C@@H]1O` (some centres not stated), the parasite load remaining in experiment [1] was -5.28% (inactive). Moreover, in experiment [1], the viability turned out to be 8.28%. Also, the fluorescence ratio in experiment [2] is 0.93 (inactive); in experiment [5], 0.99 (inactive). Besides, the values for the inhibition in experiment [3] and in [4] were -1.36% (inactive) and 4.86% (inactive), respectively. Further, the results for the fold change in experiment [18] (setting [20]) and in experiment [18] (setting [21]) were 0.475 (active) and 1.15, respectively. Besides, the cell count in experiment [18] (setting [22]) turned out to be 266; in experiment [18] (setting [23]), 560. Moreover, the z-score in experiment [19] is -0.815 (inactive). Also, the log fold change Tl+ flux was -0.0279 (inactive) in [8]; 0.0633 (inactive) in experiment [9]; 0.00458 (inactive) in experiment [10]; -0.0566 (inactive) in experiment [11]; -0.00567 (inactive) in experiment [12]; -0.0269 (inactive) in experiment [13]. Also, the log fold change Tl+ flux is -0.0167 (inactive) in experiment [14], -0.0151 (inactive) in [15], -0.0475 (inactive) in experiment [16] and 0.0268 (inactive) in experiment [17].
As to `CN(CCO)CC(O)Cn1cnc2c1c(=O)n(C)c(=O)n2C` (configuration not stated) (tested in a mixture with another compound), the parasite load remaining in experiment [1] was 65% (inactive). In experiment [1], the viability amounted to 66.2%. The fluorescence ratio in [2] was 0.97 (inactive); in experiment [5], 0.94 (inactive). In addition, the inhibition was -0.22% (inactive) in experiment [3] and 0.39% (inactive) in experiment [4]. The z-score in [6] was -0.276 (inactive); in [19], 0.47 (inactive). Also, the mean signal in experiment [7] was 208 (inactive). In addition, the fold change in experiment [18] (setting [20]) was 1.72 (inactive); in experiment [18] (setting [21]) it was 0.852. Also, the cell count in [18] (setting [22]) was 8830; in experiment [18] (setting [23]), 5120. The log fold change Tl+ flux was 0.0136 (inactive) in experiment [8]; 0.0124 (inactive) in experiment [9]; -0.0171 (inactive) in experiment [10]; 0.017 (inactive) in experiment [11]; 0.0349 (inactive) in experiment [12]; -0.0477 (inactive) in experiment [13]. In addition, the log fold change Tl+ flux was 0.0362 (inactive) in experiment [14], -0.03 (inactive) in [15], -0.00112 (inactive) in experiment [16] and 0.00717 (inactive) in [17].
As to `CC1(C)C[C@@H]1C(=O)N/C(=C\CCCCSC[C@H](N)C(=O)O)C(=O)O`, the parasite load remaining in experiment [1] was 86.6% (inactive). Moreover, in experiment [1], the viability was 71.9%. Besides, the values for the fluorescence ratio in experiment [2] and in experiment [5] were 1.03 (inactive) and 1.01 (inactive), respectively. The figures for the inhibition in [3] and in [4] were 0.4% (inactive) and -0.1% (inactive), respectively. In [6], the z-score is -0.458 (inactive). In addition, the mean signal in experiment [7] was 226 (inactive). The log fold change Tl+ flux in experiment [8] is 0.00013 (inactive); in [9], 0.0415 (inactive); in [10], 0.0097 (inactive); in experiment [11] it was -0.0167 (inactive); in experiment [12], -0.0144 (inactive); in experiment [13], -0.0675 (inactive). Further, the log fold change Tl+ flux was 0.00997 (inactive) in experiment [14], 0.0368 (inactive) in experiment [15], 0.0142 (inactive) in experiment [16] and 0.00806 (inactive) in experiment [17].
In the case of `O=c1c(O[C@@H]2O[C@H](CO)[C@H](O)[C@H](O)[C@H]2O)c(-c2ccc(O)c(O)c2)oc2cc(O)cc(O)c12`, the parasite load remaining in experiment [1] was 108% (inactive). Moreover, the viability in experiment [1] was 61.9%. For the same compound, the fluorescence ratio in experiment [2] is 0.94 (inactive); in experiment [5], 1 (inactive). Moreover, the inhibition was 1.98% (inactive) in experiment [3] and 15.3% (inactive) in experiment [4]. Besides, in experiment [6], the z-score is -0.00792 (inactive). Moreover, in [7], the mean signal was 249 (inactive). Moreover, the log fold change Tl+ flux in experiment [8] is -0.00852 (inactive); in experiment [9], -0.00723 (inactive); in [10], -0.0335 (inactive); in experiment [11], -0.027 (inactive); in [12] it was -0.0251 (inactive); in experiment [13], -0.00833 (inactive). Moreover, the log fold change Tl+ flux is -0.0329 (inactive) in experiment [14], 0.0189 (inactive) in experiment [15], 0.0212 (inactive) in experiment [16] and -0.0201 (inactive) in experiment [17].
Take `C=C1/C(=C\C=C2/CCC[C@]3(C)[C@@H]([C@H](C)CCCC(C)(C)O)CC[C@@H]23)C[C@@H](O)C[C@@H]1O`: the parasite load remaining in experiment [1] is 39.1% (inactive) and 53.6% (inactive). Moreover, the viability in experiment [1] was 72.4% and 142%. The fluorescence ratio was 0.98 (inactive) in experiment [2] and 0.91 (inactive) in [5]. Also, the inhibition in [3] was 3.56% (inactive); in experiment [4], 2.21% (inactive). The fold change is 1.03 (inactive) and 0.94 (inactive) in experiment [18] (setting [20]); 1.63 and 1.45 in [18] (setting [21]). The cell count in [18] (setting [22]) is 5100 and 8330; in [18] (setting [23]), 4940 and 8850. Also, in [19], the z-score was -0.805 (inactive). Further, the log fold change Tl+ flux in experiment [8] was 0.103 (inactive); in experiment [9], 0.0867 (inactive); in experiment [10], 0.0281 (inactive); in [11] it was 0.0801 (inactive); in experiment [12], 0.0668 (inactive); in [13], -0.0123 (inactive). The log fold change Tl+ flux is 0.0898 (active) in experiment [14], 0.0428 (inactive) in [15], 0.0602 (inactive) in [16] and -0.0015 (inactive) in experiment [17].
